# The campaign covered roughly 340,000 compounds. About 4,200 (1.2%) were called active. The sample holds actives, similar compounds and a random draw of the others, so the mix is not that of the screen. Values without a mark were called inactive.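 The calls were made as follows: active = inhibition above the mean of all tested compounds plus 3 SD (cut at about 24% in these data); inactive = the rest.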
# Molecular target: Platelet-activating factor acetylhydrolase IB subunit alpha2 (Homo sapiens) (UniProt P68402)
# Assay: inhibition of PAF acetylhydrolase 1b subunit 2 – biochemical, fluorescence polarization, human, primary screen (AID 492953);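 also: 0% = enzyme with DMSO and 100% = wells lacking PAFAH1B2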
# Conditions: recombinant PAFAH1B2, FP-rhodamine activity probe, at 3.39 µM, hits give high values
# Chain of Platelet-activating factor acetylhydrolase IB subunit alpha2 (Homo sapiens) (P68402 whole entry, looked up): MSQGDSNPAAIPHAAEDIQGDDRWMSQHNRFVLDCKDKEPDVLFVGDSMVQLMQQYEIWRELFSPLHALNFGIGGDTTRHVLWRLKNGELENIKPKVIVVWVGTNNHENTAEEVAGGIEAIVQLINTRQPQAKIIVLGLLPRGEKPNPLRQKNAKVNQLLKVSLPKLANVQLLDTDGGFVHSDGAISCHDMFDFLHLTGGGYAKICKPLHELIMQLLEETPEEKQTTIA
row,Compound,inhibition
1,Cc1ccc(SCC(=O)Nc2ncc(C)s2)cc1,26.1% (active)
2,CCCNC(=O)NC(=O)COC(=O)CC(NC(N)=O)c1ccc(Cl)cc1 (stereo unspecified),2.08%
3,CCOC(=O)/C(C#N)=C/c1cn(CCC(=O)O)nc1-c1ccc(Br)cc1,2.11%
4,Clc1ccc(CSc2nnc([C@@H]3CCCN3)o2)cc1,24.3% (active)
5,O=C(CN1CCSCC1)N/N=C/c1ccc(F)cc1,-6.64%
6,CC(=O)Nc1ccc(S(=O)(=O)NC2(C(F)(F)F)C(=O)NC(C)=C2C#N)cc1 (stereo unspecified),0.09%
7,COc1cc2c(cc1OC)C1C(=O)c3cc(OS(C)(=O)=O)c(OC)cc3C1N(C)C2=O (stereo unspecified),0.81%
8,CCCC(O)(c1ccccc1)C(c1ccccc1)c1ccccn1 (stereo unspecified),0.64%
9,Cc1c(C(=O)NC2CCCCC2)oc2ccccc12,1.03%
10,CC(=O)CC(CC(=O)NC1CCCCC1)c1ccccc1 (stereo unspecified),5.22%
11,O=C(Nc1ccc2ccccc2c1[N+](=O)[O-])c1ccccc1,5.08%
12,COc1ccc(-c2csc3ncnc(N4CCN(S(=O)(=O)c5cccc(F)c5)CC4)c23)cc1,5.03%
13,COC(=O)c1cc(S(=O)(=O)N2CCC(C(N)=O)CC2)oc1C,-0.09%
14,CC(Oc1ccc2c(-c3ccccc3)cc(=O)oc2c1)C(=O)NC(Cc1c[nH]c2ccccc12)C(=O)O (stereo unspecified),69.3% (active)
15,COc1ccccc1N1CCN(S(=O)(=O)c2ccc3c(c2)NC(=O)CS3)CC1,-1.51%
16,O=C(CSc1ccc([N+](=O)[O-])cn1)Nc1ccc(N2CCOCC2)c(Cl)c1,-0.87%
17,O=C(O)CSc1nnc(-c2ccc3c(c2)OCO3)n1-c1ccccc1,0.01%
18,Cn1cnnc1SCC(=O)NNC(=O)COc1ccc(Br)cc1,8.93%
19,CCn1c(CNC(=O)c2cc(OC)c(OC)c(OC)c2)cc2cc(C)ccc21,2.65%

row,Compound,inhibition
1,CC(C)Cn1cnc2c(SCc3ccc(Cl)cc3)nc(N)nc21,7.46%
2,COc1ccc(/C=N/N(C)C2=NS(=O)(=O)c3ccccc32)cc1OC,12%
3,Cc1ccc(S(=O)(=O)NC(=O)Nc2nc(-c3ccc(F)c(F)c3)cs2)cc1,30.1% (active)
4,CCOC(=O)c1c(NC(=O)CSc2nnc(C)c(=O)[nH]2)sc2c1CCC2,66.8% (active)
5,O=C(/C=C/c1ccc(Cl)cc1)N1CCN(c2ccccc2[N+](=O)[O-])CC1,-2.36%
6,CSCc1cc(N2CCOCC2)nc(SCc2ccc(Cl)cc2Cl)n1,10.7%
7,O=C(CCNC(=O)C1CCN(S(=O)(=O)c2ccccc2)CC1)NC1CC1,1.71%
8,O=C(CCNS(=O)(=O)c1ccc(Br)cc1)NCC1CCCO1 (stereo unspecified),7.29%
9,O=C(O)c1cc(S(=O)(=O)N(Cc2ccccc2)c2ccccc2)ccc1Cl,18.7%
10,O=C1N[C@@H](c2ccccc2)COC(=O)[C@H](Cc2ccc(F)cc2)C/C=C\C[C@@H]1CC(=O)N(CCO)Cc1ccccc1,4.49%
11,Cc1ccc(S(=O)(=O)N(CCCN(C)C)Cc2ccc3c(c2)OCO3)cc1,1.52%
12,CN(CCc1ccccn1)S(=O)(=O)c1ccc2c3c(cccc13)C(=O)N2,-2.83%
13,CCCCNC(=O)N(O)C1N(/N=C/c2ccc(N(C)C)cc2)C(=S)SC1(C)C (stereo unspecified),27.3% (active)
14,CN(CC(=O)Nc1ccc(Cl)cc1)C(=O)c1ccc(COc2ccccc2)cc1,7.71%
15,O=S1(=O)CCO[C@H]2Cc3ccccc3[C@H]2N1Cc1ccccc1,27.8% (active)
16,CC(=O)NCC(=O)N(Cc1ccco1)C1(C(=O)NC2CCCC2)CCCCC1,1.82%
17,O=C(c1cc2c(s1)CCC2)N1CCN(c2ccccc2)CC1,1.7%
18,O=C(NC1CCC(O)CC1)c1ccc(S(=O)(=O)NCc2ccco2)cc1 (stereo unspecified),4.89%
19,CCc1nnc(NC(=O)c2nc3nccc(C)n3n2)s1,7.37%

row,Compound,inhibition
1,CCOc1cc(/C=N/NC(=O)CN2CCCCC2)ccc1O,1.96%
2,CCOc1ccc(CC(=O)NCCS(=O)(=O)N2CCN(c3ccccc3)CC2)cc1,1.28%
3,CN(CC(=O)Nc1ccc(Cl)cc1)C(=O)CNC(=O)c1ccc2ccccc2c1,29% (active)
4,O=C(N/N=C/c1cccnc1)c1ccc(NC(=O)c2ccc(F)cc2)cc1,-2.15%
5,O=C(NNC(=O)c1ccc2ccccc2c1)c1ccc(Cl)cc1,3.28%
6,COc1cccc2c1C(=O)c1c(O)c3c(c(O)c1C2=O)CC(O)(C(C)=NNC(=O)c1ccc(Cl)c(Cl)c1)CC3OC1CC(N)C(O)C(C)O1 (stereo unspecified),52.5% (active)
7,O=C(CNC(=O)Cc1ccccc1)N=Nc1c(O)[nH]c2ccc(Br)cc12,-1.85%
8,COc1cc2c(cc1OC)C(Cc1cc(OC)c(OC)cc1[N+](=O)[O-])=NCC2,0.33%
9,CC1CCC(NC(=O)CNC(=O)c2ccc3ccccc3c2)CC1 (stereo unspecified),7.58%
10,COc1ccc(N(Cc2ccccc2)S(=O)(=O)c2cccc(C(=O)O)c2)cc1,-0.1%
11,O=C1CN(C(=O)COC(=O)C2CC(=O)N(Cc3ccco3)C2)c2ccccc2N1 (stereo unspecified),-0.96%
12,CCCc1cc(=O)[nH]c(SCc2ccc(C#N)cc2)n1,25.2% (active)
13,Cc1nn(-c2ncccn2)c2c1C(=O)CC(C)(C)C2Br (stereo unspecified),3.5%
14,CC(=O)N(C1=C(Cl)C(=O)c2ccccc2C1=O)c1ccc(C(=O)O)cc1,15.6%
15,CCn1c(SCC(=O)Nc2cccc(F)c2)nnc1-c1cc2cc(Br)ccc2o1,-4.23%
16,CCC(C)N1C(=S)SC(C)(C)C1N(O)C(=O)NC1CCCCC1 (stereo unspecified),5.19%
17,CCCCN(C(=O)/C=C/c1ccco1)c1c(N)n(CC(C)C)c(=O)[nH]c1=O,-1.15%
18,Cc1ccc(S(=O)(=O)n2nc(OC(=O)C(C)(C)C)cc2N)cc1,24.3% (active)
